The campaign covered roughly 5,500 compounds. About 2,000 (36%) were called active. Not shown: some 18% with an inconclusive outcome. No stated cut-off is given here; in the data, active means normalized growth mostly below about 0.91 (no sharp cut-off); inconclusive means no clear call, values can overlap the other calls; inactive means mostly above about 0.92. This is one part of the list.
Experiment: chemical genetic growth profiling, strain panel (AID 1159580);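 further: tested at 20 µM; growth read once vehicle control cultures reached saturation at 30 °C; 1 = growth at the plate median or of vehicle wells; lower values mean less growth of the strain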
Conditions: S. cerevisiae deletion strains, growth OD
[1] = locus YHR030C, strain SLT2, hits give low values

Measured: normalized growth

N#CC(C(=O)Nc1cccc(C(F)(F)F)c1)C(=S)Nc1ccccc1Cl (configuration not stated)
inactive: locus YAR019C, strain CDC15, hits give low values 0.992 | locus YDL017W, strain CDC7, hits give low values 0.985 | locus YDL028C, strain MPS1, hits give low values 1 | locus YDL108W, strain KIN28, hits give low values 0.99 | locus YDL132W, strain cdc53, hits give low values 0.976 | locus YDR052C, strain DBF4, hits give low values 1 | locus YDR054C, strain cdc34, hits give low values 0.98 | locus YER123W, strain YCK3, hits give low values 0.969 | locus YFL009W, strain cdc4, hits give low values 0.989 | locus YFL029C, strain CAK1, hits give low values 1 | locus YFR003C, strain YPI1, hits give low values 0.997 | locus YFR019W, strain FAB1, hits give low values 0.957 | locus YFR028C, strain CDC14, hits give low values 0.977 | locus YGR092W, strain DBF2, hits give low values 0.98 | [1] 0.957 | locus YHR079C, strain IRE1, hits give low values 0.978 | locus YHR205W, strain SCH9, hits give low values 0.975 | locus YIL147C, strain SLN1, hits give low values 0.996 | locus YJL095W, strain BCK1, hits give low values 0.914 | locus YJR016C, strain ILV3, hits give low values 0.978 | locus YJR066W, strain TOR1, hits give low values 0.78 | locus YKL048C, strain ELM1, hits give low values 0.986 | locus YKL101W, strain HSL1, hits give low values 0.994 | locus YKL193C, strain SDS22, hits give low values 0.998 | locus YLR133W, strain CKI1, hits give low values 0.984 | locus YLR403W, strain SFP1, hits give low values 0.979 | locus YML070W, strain DAK1, hits give low values 0.966 | locus YMR001C, strain CDC5, hits give low values 0.995 | locus YMR205C, strain PFK2 (second series), hits give low values 0.991 | locus YMR277W, strain FCP1, hits give low values 0.98 | locus YNL006W, strain LST8, hits give low values 0.991 | locus YNL020C, strain ARK1, hits give low values 0.981 | locus YNL207W, strain RIO2, hits give low values 0.996 | locus YNL307C, strain MCK1 (second series), hits give low values 0.983 | locus YOL078W, strain AVO1, hits give low values 0.992 | locus YOL136C, strain PFK27, hits give low values 0.959 | locus YOR061W, strain CKA2, hits give low values 0.97 | locus YOR231W, strain MKK1, hits give low values 1.01 | locus YOR329C, strain SCD5, hits give low values 0.997 | locus YPL153C, strain RAD53, hits give low values 0.963 | locus YPL204W, strain HRR25, hits give low values 0.963 | locus YPL209C, strain IPL1, hits give low values 1 | locus YPR025C, strain CCL1, hits give low values 0.993 | strain NNK1, hits give low values 1.02 | strain TSCII, hits give low values 0.996
active: locus YDL214C, strain PRR2, hits give low values 0.296 | locus YDR477W, strain SNF1, hits give low values 0.105 | locus YER133W, strain GLC7, hits give low values 0.143 | locus YGR040W, strain KSS1, hits give low values 0.147 | locus YGR052W, strain FMP48, hits give low values 0.396 | locus YLR113W, strain HOG1, hits give low values 0.449 | locus YNL183C, strain NPR1, hits give low values 0.191 | locus YPL256C, strain CLN2, hits give low values 0.501 | locus YPR111W, strain DBF20, hits give low values 0.784

Cc1ccc(NC(=S)C(C#N)C(=O)N2CCCC2)c(C)c1 (configuration not stated)
inactive: locus YAL013W, strain DEP1, hits give low values 1.01 | locus YBR229C, strain ROT2, hits give low values 0.998 | locus YDL101C, strain DUN1, hits give low values 1.01 | locus YDR150W, strain NUM1, hits give low values 0.928 | locus YEL061C, strain CIN8, hits give low values 1.02 | locus YGR078C, strain PAC10, hits give low values 0.988 | locus YGR229C, strain SMI1, hits give low values 1 | [1] 1.06 | locus YHR087W, strain rtc3, hits give low values 1.01 | locus YJR043C, strain POL32, hits give low values 1.01 | locus YJR075W, strain HOC1, hits give low values 1.02 | locus YKL190W, strain CNB1, hits give low values 1.01 | locus YLR039C, strain RIC1, hits give low values 1.02 | locus YLR058C, strain SHM2 (second series), hits give low values 0.995 | locus YLR085C, strain ARP6, hits give low values 1.06 | locus YLR262C, strain YPT6, hits give low values 1 | locus YML094W, strain GIM5, hits give low values 1.03 | locus YMR219W, strain ESC1, hits give low values 1 | locus YMR263W, strain SAP30, hits give low values 0.922 | locus YMR307W, strain GAS1, hits give low values 1.03 | locus YNL153C, strain GIM3, hits give low values 0.98 | locus YNL298W, strain CLA4 (second series), hits give low values 1.03 | locus YNL322C, strain KRE1, hits give low values 0.988 | locus YNR030W, strain Alg12, hits give low values 1.02 | locus YOL006C, strain TOP1, hits give low values 1.04 | locus YPL055C, strain LGE1, hits give low values 0.948 | locus YPL241C, strain CIN2, hits give low values 1.02 | locus YPR135W, strain CTF4, hits give low values 1.04
